This note sets out measurements from PubChem BioAssay (Tox21).

Test [1] is described as follows: qHTS RealTime-Glo MT Cell Viability Assay in HepG2 cells - 16 hour (AID 1224885). Further: nearly all actives have a fitted effect of over 50% in size. Further: potency means the concentration at half of the fitted maximal effect. The settings on record: RealTime-Glo luminescence; series mostly up to 76.8 µM. In short, it runs like this:
(§1)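 Real-time, nonlytic viability: 600 HepG2 cells/well mixed with NanoLuc enzyme plus prosubstrate; 5 h settle, compound (DMSO) added by pintool; luminescence monitored over 40 h at 37 C.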
In general terms: qHTS replaces the single test concentration by a dilution series.

Test [2] is described as follows: qHTS RealTime-Glo MT Cell Viability Assay in HepG2 cells - 0 hour (AID 1224889). Further: nearly all actives have a fitted effect of over 50% in size. Conditions: RealTime-Glo luminescence; series mostly up to 76.8 µM. In short, it runs like this:
as §1

The nature of test [3]: qHTS assay to identify small molecule antagonists of the estrogen receptor alpha (ER-alpha) signaling pathway using the BG1 cell line in the presence of 0.1 nM 17-beta-estradiol - cell viability counter screen (AID 1259241). Further: nearly all actives have a fitted effect of over 40% in size. Further: potency means the concentration at half of the fitted maximal effect. Conditions: VM7Luc4E2 (BG1) viability, CellTiter-Fluor protease, 22 h, 0.1 nM estradiol agonist added; series mostly up to 92.4 µM. In short, it runs like this:
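Live-cell protease activity (CellTiter-Fluor fluorescence, 30 min) was read in the same wells after VM7Luc4E2 cells had been exposed to compounds with 0.1 nM 17beta-estradiol for 22 hr at 37C.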

Test [4] in a line: qHTS assay to identify small molecule antagonists of the androgen receptor (AR) signaling pathway using the MDA cell line in the presence of 0.5 nM R1881 - cell viability counter screen (AID 1259242). Further: nearly all actives have a fitted effect of over 45% in size. Further: potency means the concentration at half of the fitted maximal effect. Conditions: MDA-kb2 viability, CellTiter-Fluor protease fluorescence, 16 h; series mostly up to 92.4 µM. An outline of the steps:
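Steps: plate MDA-kb2 cells, rest 5 hr at 37C without CO2; pin in compounds in DMSO; add R1881 to 0.5 nM final; incubate 16 hr; add CellTiter-Fluor, 30 min; read fluorescence.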

A short description of test [5]: A CellTox Green Cytotoxicity Assay to monitor cytotoxicity in HEK293 cells - 8 hour (AID 1224884). Further: nearly all actives have a fitted effect of over 35% in size. Further: potency means the concentration at half of the fitted maximal effect. Conditions: CellTox Green fluorescence; series mostly up to 76.8 µM. An outline of the steps:
(§2)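 Cells (HEK293, 600/well) and dye reagent are dispensed together. After 5 h at 37 C, 23 nL compound is pinned in. Plates stay at 37 C for 40 h with fluorescence read at 0h, 8h, 16h, 24h, 32h and 40h.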

Test [6] in a line: qHTS RealTime-Glo MT Cell Viability Assay in HEK293 cells - 24 hour (AID 1224886). Further: nearly all actives have a fitted effect of over 50% in size. Further: potency means the concentration at half of the fitted maximal effect. Conditions: RealTime-Glo luminescence; series mostly up to 76.8 µM. In short, it runs like this: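 Cells + reagent dispensed (600 cells/well, HEK293) → 5 h at 37 C/5% CO2 → 23 nL compound in DMSO pinned → 40 h at 37 C → luminescence read at 0, 8, 16, 24, 32, 40 h.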
A short description of test [7]: qHTS RealTime-Glo MT Cell Viability Assay in HEK293 cells - 8 hour (AID 1224887). Further: nearly all actives have a fitted effect of over 50% in size. Further: potency means the concentration at half of the fitted maximal effect. The settings on record: RealTime-Glo luminescence; series mostly up to 76.8 µM. In short, it runs like this: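 Real-time viability in HEK293: signal arises when living cells convert a prosubstrate for NanoLuc in the medium, so luminescence tracks viable cell number. Compound (23 nL, DMSO) added 5 h post-seeding; kinetic reads at 0–40 h, 37 C.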

Test [8] is described as follows: A CellTox Green Cytotoxicity Assay to monitor cytotoxicity in HEK293 cells - 16 hour (AID 1224888). Further: nearly all actives have a fitted effect of over 35% in size. Further: potency means the concentration at half of the fitted maximal effect. The settings on record: CellTox Green fluorescence; series mostly up to 76.8 µM. In short, it runs like this:
as §2

Test [9] is described as follows: A CellTox Green Cytotoxicity Assay to monitor cytotoxicity in HepG2 cells - 8 hour (AID 1224890). Further: nearly all actives have a fitted effect of over 45% in size. Conditions: CellTox Green fluorescence; series mostly up to 76.8 µM. An outline of the steps:
(§3)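 Cells and non-lytic dye reagent are dispensed together (600 HepG2 cells/well) and incubated 5 h before DMSO compound transfer. Kinetic fluorescence is then recorded in the same wells during 40 h at 37 C.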

The nature of test [10]: A CellTox Green Cytotoxicity Assay to monitor cytotoxicity in HepG2 cells - 32 hour (AID 1224883). Further: nearly all actives have a fitted effect of over 50% in size. The settings on record: CellTox Green fluorescence; series mostly up to 76.8 µM. In short, it runs like this:
as §3

Inconclusive results are not listed. Activity calls are given as the source filed them. The call rests on the fitted dose curve; in most records, active means well fitted curve in the direction sought with a large enough effect in the repeat runs; inconclusive means weak or mixed curves; inactive means no such curve, though single readings can be large; an effect the other way counts as inactive or inconclusive.

Consider `CC1(c2ccc(Oc3ccccc3)cc2)OC(=O)N(Nc2ccccc2)C1=O` (centres undefined), for which the Potency in test [1] is 49.3 µM (active); in test [3], 21.8 µM (active); in test [4], 24.5 µM (active). Also, the Potency result in [2] is “inactive”.
As for `O=[N+]([O-])c1c2ccccc2cc2ccccc12`, the Potency entry in test [5], in [1], in [6], in [7], in [2] and in test [9] was “inactive” in each case. Besides, the Potency entry in test [3] was “inactive”. In addition, the Potency in [8] was 5.43 µM (active).
With `CCC(C)c1cc([N+](=O)[O-])cc([N+](=O)[O-])c1OC(=O)C=C(C)C` (centres undefined), the Potency result in test [5], in test [8], in test [2] and in test [9] was “inactive” each time. Besides, the Potency in test [6] is 38.9 µM (active); in test [7] it was 49 µM (active); in [3] it was 61.1 µM (active); in test [4] it was 61.1 µM (active).
`CSCCCN=C=S`: the Potency result in test [1], in [7], in test [8], in test [2], in test [9] and in [3] was “inactive” in each case. In [4], the Potency result is “inactive”.
Regarding `CC(C)(C)C(O)C(Oc1ccc(-c2ccccc2)cc1)n1cncn1` (centres undefined), the Potency result in test [5], in test [1], in test [8], in [2], in test [9] and in [3] was “inactive” in each case. The Potency entry in test [4] is “inactive”. The Potency in test [6] was 43.6 µM (active).
With `CC(C)OC(=S)S`, the Potency result in test [5], in test [1], in test [8], in [2], in [3] and in test [4] was “inactive” in each case.
In the case of `O=C(CBr)c1ccc(O)cc1`, the Potency result in test [5], in test [1], in test [8], in [2], in [9] and in [3] was “inactive” each time. Moreover, the Potency result in test [4] is “inactive”.
Take `CC(=O)OC1(c2ccccc2)CCN(CCc2ccccc2)CC1`: the Potency entry in test [5], in test [1], in test [8] and in test [2] was “inactive” throughout. In test [6], the Potency was 28.2 µM (active).
As to `Clc1ccc(CCC(Cn2ccnc2)Sc2c(Cl)cccc2Cl)cc1` (centres undefined), the Potency result in [5], in test [8], in [2], in test [3] and in [4] was “inactive” throughout.
Regarding `CC1(C)CC/C(=C/c2ccc(Cl)cc2)C1(O)Cn1cncn1` (centres undefined), the Potency entry in test [5], in test [1], in test [2], in [9] and in test [4] was “inactive” each time. The Potency in test [6] was 24.4 µM (active).
Turning to `CC(C)(C)c1cc([N+](=O)[O-])cc(C(C)(C)C)c1O`, the Potency result in test [5], in [8], in test [2] and in test [9] was “inactive” throughout. In test [4], the Potency was 13.7 µM (active).
As for `CCCN(CCC)CCc1c[nH]c2ccccc12`, the Potency entry in test [5], in test [1], in test [6], in test [7], in [8] and in test [2] was “inactive” each time.
Consider `CCN(CC)c1c([N+](=O)[O-])cc(C(F)(F)F)c(N)c1[N+](=O)[O-]`, for which the Potency result in test [5], in [8], in [2], in [3] and in [4] was “inactive” in each case. In addition, the Potency in test [6] is 17.4 µM (active); in test [7] it was 6.92 µM (active).
Regarding `ClCc1ccccc1CCl`, the Potency entry in test [5], in test [1], in test [7], in test [8], in test [2] and in test [9] was “inactive” in each case. Moreover, the Potency entry in test [3] and in test [4] was “inactive” each time.
In the case of `Oc1ccc(C2(c3ccc(O)cc3)CCCCC2)cc1`, the Potency entry in test [1], in test [2], in test [3] and in test [4] was “inactive” throughout.
`Oc1cc(Cl)c(Cl)c(Cl)c1`: the Potency result in test [1], in test [7], in [8], in test [9] and in test [3] was “inactive” each time.
`Clc1ccc(C(Cl)(Cl)Cl)c(Cl)c1`: the Potency entry in test [1], in test [7], in [2] and in [3] was “inactive” throughout.
For the molecule `Nc1ccccc1C(=O)Oc1ccc2ccccc2c1`, the Potency entry in [5], in test [1], in test [8], in [2], in test [3] and in test [4] was “inactive” each time.
As for `COc1cccc(C(=O)CCN[C@@H](C)[C@H](O)c2ccccc2)c1`, the Potency result in test [5], in test [7], in test [2], in test [9] and in test [3] was “inactive” throughout.
Regarding `CC1CCC(C(C)C)C(OC(=O)c2ccccc2N)C1` (centres undefined), the Potency is 48.3 µM (active) in test [5] and 34.2 µM (active) in test [7]. Also, the Potency entry in test [1], in [2], in test [9] and in test [3] was “inactive” each time.
For the molecule `CC[C@H](C)[C@H]1O[C@]2(C=C[C@@H]1C)C[C@@H]1C[C@@H](C/C=C(\C)[C@@H](O[C@H]3C[C@H](OC)[C@@H](O[C@H]4C[C@H](OC)[C@@H](O)[C@H](C)O4)[C@H](C)O3)[C@@H](C)/C=C/C=C3\CO[C@@H]4[C@H](O)C(C)=C[C@@H](C(=O)O1)[C@]34O)O2`, the Potency entry in test [5], in test [7], in [8] and in test [2] was “inactive” throughout. In [3], the Potency is 32.2 µM (active).
As for `COC(=O)N(C(=O)N1CO[C@@]2(C(=O)OC)Cc3cc(Cl)ccc3C2=N1)c1ccc(OC(F)(F)F)cc1`, the Potency result in test [10], in [8], in test [2], in [9] and in test [3] was “inactive” in each case.
As for `C=CCC1=C(C)C(OC(=O)C2C(C=C(C)C)C2(C)C)CC1=O` (centres undefined), the Potency in test [5] is 51.9 µM (active); in test [6] it was 23.2 µM (active); in test [7], 23.2 µM (active). The Potency result in test [2] is “inactive”.
As for `Clc1ccc(CO/N=C(\Cn2ccnc2)c2ccc(Cl)cc2Cl)c(Cl)c1`, the results for the Potency in test [1] and in test [7] were 21.3 µM (active) and 19 µM (active), respectively. For the same molecule, the Potency result in test [8], in test [2] and in test [3] was “inactive” throughout.
